Laboratory results: the supplement of paper PMC10849652
Targets with a hit are over-represented here; the source holds about 7,900 in all. About 0.6% of all pairs of compound and target were hits.

Tests used:
Assay in all cases: log2 fold change, soluble protein after heating vs DMSO (PISA); higher = thermal stabilisation; K562 cells, 10 uM, 30 min; active = over 0.2 and 3.5 SD of the protein, either way, in both replicates (recomputed)
erlotinib = compound: C#Cc1cccc(Nc2ncnc3cc(OCCOC)c(OCCOC)cc23)c1 [erlotinib]
How it was run: (§1)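 Soluble protein was quantified by TMTpro 16plex LC-MS/MS after channel sums were equalised. It was obtained as the supernatant after 21,000xg for 90 min from pooled aliquots of K562 cells (2×10^6 cells/mL, 10 μM compound, 30 min) heated for 3 min across 48°C-58°C and extracted in PBS with 0.5% NP-40 at 4°C. Thermal stability values are relative to control samples and come from duplicates. They are given as log2 fold changes.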

[1] = compound: C/C(=N\NC(=O)C1=CC(=CC=C1)S(=O)(=O)N2CCOCC2)/C3=C(C=CC(=C3)Cl)O
How it was run: as §1

[2] = compound: C1=CC(=C(C=C1Cl)C2=NC3=NC=CN=C3C(=N2)NC4=CC=NC=C4)F
How it was run: as §1

[3] = compound: C1=CC(=CC=C1C2=NC3=C(N2)C=C(C=C3)C(=O)N)OC4=CC=C(C=C4)Cl
How it was run: as §1

[4] = compound: C1=CC2=C(C=CC(=C2)/C=C\3/C(=O)NC(=NCC4=CC=CS4)S3)N=C1
How it was run: as §1

[5] = compound: C1=CC2=NC=CN=C2C=C1/C=C/3\C(=O)NC(=O)S3
How it was run: as §1

[6] = compound: C1=CC=C(C=C1)C2=NC(=C(N2)C3=CC=NC=C3)C4=CC(=C(C=C4)Cl)O
How it was run: as §1

[7] = compound: C1=CC=C2C(=C1)C3=NNC4=CC=CC(=C43)C2=O
How it was run: as §1

[8] = compound: C1CCN(C1)C(=O)NC2=CC=CC(=C2)NC3=NC=C(C(=N3)NCCC4=CN=CN4)Br
How it was run: as §1

[9] = compound: C1CN(CCC1(CC2=CC=C(C=C2)Cl)N)C3=NC=NC4=C3C=CN4
How it was run: as §1

IRAK-1-4 Inhibitor I = compound: C1COCCN1CCN2C3=CC=CC=C3N=C2NC(=O)C4=CC(=CC=C4)[N+](=O)[O-] [IRAK-1-4 Inhibitor I]
How it was run: as §1

ibrutinib = compound: C=CC(=O)N1CCC[C@@H](n2nc(-c3ccc(Oc4ccccc4)cc3)c3c(N)ncnc32)C1 [ibrutinib]
How it was run: as §1

[10] = compound: CC(=O)c1cnc2ccc(-c3cc(Cl)c(O)c(Cl)c3)nc2c1N[C@H]1CC[C@H](CN(C)C)CC1
How it was run: as §1

ralimetinib = compound: CC(C)(C)Cn1c(N)nc2ccc(-c3[nH]c(C(C)(C)C)nc3-c3ccc(F)cc3)nc21 [ralimetinib]
How it was run: as §1

[11] = compound: CC(C)(O)CC(=O)NCCn1ccc2ncnc(Nc3ccc(Oc4cccc(C(F)(F)F)c4)c(Cl)c3)c21
How it was run: as §1

[12] = compound: CC(C)C1=C2N=C(C=C(N2N=C1)NCC3=CC=CC=C3)NCCCCCCN
How it was run: as §1

[13] = compound: CC(C)C[C@@H](C=O)NC(=O)[C@H](CC(C)C)NC(=O)[C@H](CC(C)C)NC(=O)OCc1ccccc1
How it was run: as §1

pinometostat = compound: CC(C)N(C[C@H]1O[C@@H](n2cnc3c(N)ncnc32)[C@H](O)[C@@H]1O)[C@H]1C[C@@H](CCc2nc3cc(C(C)(C)C)ccc3[nH]2)C1 [pinometostat]
How it was run: as §1

[14] = compound: CC1=C(C(CC(=O)N1)C2=CC=C(C=C2)C(F)(F)F)C(=O)NC3=C(C=C4C(=C3)C=NN4)F
How it was run: as §1

[15] = compound: CC1=C(C2=C(C=C1)C(=O)C3=CC=CC=C3N2CCCN)C
How it was run: as §1

Measured: log2 fold change

HIP1 (UniProt O00291)
Chain of UniProt O00291 (O00291 whole entry, looked up): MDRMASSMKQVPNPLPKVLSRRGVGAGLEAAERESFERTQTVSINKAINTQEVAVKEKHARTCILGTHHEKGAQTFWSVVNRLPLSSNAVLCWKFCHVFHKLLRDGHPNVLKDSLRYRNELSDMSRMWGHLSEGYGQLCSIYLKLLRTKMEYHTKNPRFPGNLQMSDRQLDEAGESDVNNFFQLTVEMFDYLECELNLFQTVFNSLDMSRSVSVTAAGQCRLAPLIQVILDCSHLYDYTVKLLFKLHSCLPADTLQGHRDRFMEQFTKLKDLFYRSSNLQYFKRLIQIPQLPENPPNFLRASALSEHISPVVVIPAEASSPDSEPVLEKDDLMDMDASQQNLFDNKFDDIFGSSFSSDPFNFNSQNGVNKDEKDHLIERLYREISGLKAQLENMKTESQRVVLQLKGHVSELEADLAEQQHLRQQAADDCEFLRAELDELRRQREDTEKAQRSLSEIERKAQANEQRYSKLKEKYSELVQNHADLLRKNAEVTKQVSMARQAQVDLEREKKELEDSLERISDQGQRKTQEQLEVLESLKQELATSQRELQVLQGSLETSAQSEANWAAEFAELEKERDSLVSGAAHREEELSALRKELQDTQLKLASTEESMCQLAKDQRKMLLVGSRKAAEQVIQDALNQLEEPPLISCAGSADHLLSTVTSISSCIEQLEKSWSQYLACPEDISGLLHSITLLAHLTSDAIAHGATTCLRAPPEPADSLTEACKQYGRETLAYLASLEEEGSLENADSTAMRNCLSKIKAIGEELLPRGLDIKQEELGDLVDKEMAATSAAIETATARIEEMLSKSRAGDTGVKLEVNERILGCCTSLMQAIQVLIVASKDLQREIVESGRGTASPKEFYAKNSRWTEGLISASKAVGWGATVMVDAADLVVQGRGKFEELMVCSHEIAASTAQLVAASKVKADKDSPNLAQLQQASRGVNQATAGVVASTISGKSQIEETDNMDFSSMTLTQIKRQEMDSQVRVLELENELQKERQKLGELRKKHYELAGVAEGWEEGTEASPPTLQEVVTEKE
inactive: erlotinib 0.018 | [1] 0.033 | [2] 0.046 | [3] -0.004 | [4] 0.018 | [5] -0.056 | [6] 0.011 | [7] -0.166 | [8] -0.209 | [9] 0.09 | IRAK-1-4 Inhibitor I -0.002 | ibrutinib 0.083 | [10] -0.07 | ralimetinib -0.003 | [11] -0.035 | [12] -0.056 | [13] 0.079 | pinometostat 0.045 | [14] 0.074 | [15] 0.038

GABPA (UniProt Q06546)
Chain of UniProt Q06546 (Q06546 whole entry, looked up): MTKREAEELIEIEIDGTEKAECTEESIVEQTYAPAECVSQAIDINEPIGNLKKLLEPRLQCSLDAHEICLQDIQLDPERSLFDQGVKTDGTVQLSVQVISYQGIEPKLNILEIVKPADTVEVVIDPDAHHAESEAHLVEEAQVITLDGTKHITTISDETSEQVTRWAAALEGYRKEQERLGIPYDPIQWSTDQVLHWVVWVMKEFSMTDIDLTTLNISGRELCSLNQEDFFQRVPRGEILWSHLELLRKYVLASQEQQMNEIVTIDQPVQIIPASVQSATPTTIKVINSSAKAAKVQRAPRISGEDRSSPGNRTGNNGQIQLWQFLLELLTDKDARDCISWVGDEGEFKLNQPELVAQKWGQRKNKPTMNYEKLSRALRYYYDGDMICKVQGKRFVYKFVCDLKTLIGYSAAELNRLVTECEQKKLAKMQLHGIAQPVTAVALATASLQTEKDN
inactive: erlotinib 0.07 | [1] 0.121 | [2] 0.014 | [3] -0.042 | [4] 0.083 | [5] -0.055 | [6] 0.049 | [7] 0.025 | [8] -0.028 | [9] 0.011 | IRAK-1-4 Inhibitor I -0.004 | ibrutinib -0.014 | [10] -0.054 | ralimetinib 0.001 | [11] -0.107 | [12] -0.243 | [13] -0.013 | pinometostat -0.007 | [14] -0.043 | [15] -0.175

GDPD1 (UniProt Q8N9F7)
Chain of UniProt Q8N9F7 (Q8N9F7 whole entry, looked up): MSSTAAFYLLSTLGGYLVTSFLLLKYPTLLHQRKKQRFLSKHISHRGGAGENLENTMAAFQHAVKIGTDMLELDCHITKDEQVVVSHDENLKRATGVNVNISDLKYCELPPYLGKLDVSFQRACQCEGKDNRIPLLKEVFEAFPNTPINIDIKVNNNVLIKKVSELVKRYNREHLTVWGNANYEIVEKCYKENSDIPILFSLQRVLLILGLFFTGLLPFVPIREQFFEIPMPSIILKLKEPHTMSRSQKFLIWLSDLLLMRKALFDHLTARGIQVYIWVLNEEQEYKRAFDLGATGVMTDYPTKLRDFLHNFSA
inactive: erlotinib 0.077 | [1] 0.024 | [2] -0.061 | [3] -0.018 | [4] -0.015 | [5] 0.01 | [6] 0.048 | [7] -0.018 | [8] -0.037 | [9] 0.024 | IRAK-1-4 Inhibitor I 0.02 | ibrutinib -0.03 | [10] 0.044 | ralimetinib 0.066 | [11] -0.03 | [12] 0.04 | [13] 0.03 | pinometostat -0.027 | [14] -0.005 | [15] -0.015

FERMT3 (UniProt Q86UX7)
Chain of UniProt Q86UX7 (Q86UX7 whole entry, looked up): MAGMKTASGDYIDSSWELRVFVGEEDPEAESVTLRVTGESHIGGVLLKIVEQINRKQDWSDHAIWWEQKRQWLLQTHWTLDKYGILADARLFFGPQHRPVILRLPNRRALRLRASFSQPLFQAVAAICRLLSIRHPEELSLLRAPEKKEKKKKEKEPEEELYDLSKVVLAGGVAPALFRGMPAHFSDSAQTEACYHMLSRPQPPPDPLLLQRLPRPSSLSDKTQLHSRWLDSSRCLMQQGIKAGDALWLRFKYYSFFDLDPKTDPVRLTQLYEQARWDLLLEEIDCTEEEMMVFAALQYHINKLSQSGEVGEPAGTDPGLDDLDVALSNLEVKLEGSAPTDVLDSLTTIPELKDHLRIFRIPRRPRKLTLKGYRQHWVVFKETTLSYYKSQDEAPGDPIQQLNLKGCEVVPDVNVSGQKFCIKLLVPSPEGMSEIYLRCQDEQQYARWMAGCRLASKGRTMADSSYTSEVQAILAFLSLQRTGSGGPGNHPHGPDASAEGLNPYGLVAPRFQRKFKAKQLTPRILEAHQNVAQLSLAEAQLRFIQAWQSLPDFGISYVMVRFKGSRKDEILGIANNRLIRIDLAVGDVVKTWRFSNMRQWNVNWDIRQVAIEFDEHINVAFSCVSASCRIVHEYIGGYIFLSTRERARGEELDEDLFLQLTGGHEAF
inactive: erlotinib 0.019 | [1] 0.076 | [2] 0.091 | [3] -0.003 | [4] 0.028 | [5] 0.02 | [6] 0.011 | [7] 0.008 | [8] -0.006 | [9] 0.012 | IRAK-1-4 Inhibitor I -0.019 | ibrutinib -0.036 | [10] -0.039 | ralimetinib 0.01 | [11] -0.048 | [12] -0.091 | [13] -0.022 | pinometostat -0.002 | [14] -0.009 | [15] 0.003
